In PubChem BioAssay (EPA / NIEHS):
Inconclusive results are not listed. The source made the active and inactive calls. How the source made its calls: active means hit-call score of the fitted dose curve at least 0.9, where 1 is the maximum; inconclusive means response in the unintended direction; inactive means score below 0.9.

What was measured:
[1] = TOX21_p53_BLA_p2_viability: Viability Assessment in the Tox21 HCT-116 p53 Agonism Beta-lactamase Assay, Phase 2 (AID 2283591);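 further: compound exposure lasted 16 h at 37 °C; actives lower the ATP signal meaning cytotoxicity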
Method in brief: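 Cytotoxicity readout: CellTiter-Glo ATP luminescence, 30 min at room temperature, after the beta-lactamase read. Cells were HCT116 exposed 16 h at 37C to compounds pin-transferred at 217-fold dilution from DMSO stocks.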

[2] = biological target: Cellular tumor antigen p53 (Homo sapiens) (UniProt P04637); test: TOX21_p53_BLA_p2_ratio: Tox21 HCT-116 p53 Agonism Beta-lactamase Assay, Ratio, Phase 2 (AID 2283592)
Method in brief: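 Plated HCT116 p53-bla cells (4000/well) received compound after 5 h, then 16 h at 37C/5% CO2. CCF4-AM added, 2 h RT. Ratio of 460 to 530 nm emission taken as the p53 reporter signal.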

[3] = biological target: Cellular tumor antigen p53 (Homo sapiens) (UniProt P04637); test: TOX21_p53_BLA_p3_ratio: Tox21 HCT-116 p53 Agonism Beta-lactamase Assay, Ratio, Phase 3 (AID 2283596)
Method in brief: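 Cells were seeded at 4000/well, rested 5 h at 37C, then dosed with DMSO compound solutions (217-fold dilution) for 16 h. CCF4-AM substrate was loaded for 2 h at room temperature, and the 460/530 nm emission ratio was fitted for gain of signal versus DMSO.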

[4] = TOX21_p53_BLA_p4_viability: Viability Assessment in the Tox21 HCT-116 p53 Agonism Beta-lactamase Assay, Phase 4 (AID 2283597);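 further: hits lower the luminescence signal meaning cytotoxicity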
Method in brief: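 Readout: ATP luminescence (CellTiter-Glo), measured 30 min after reagent addition at RT. The reagent followed a 2 h CCF4-AM incubation, and the cells had been exposed to compound for 16 h at 37C.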

[5] = biological target: Cellular tumor antigen p53 (Homo sapiens) (UniProt P04637); test: TOX21_p53_BLA_p5_ratio: Tox21 HCT-116 p53 Agonism Beta-lactamase Assay, Ratio, Phase 5 (AID 2283599)
Method in brief: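 Beta-lactamase reporter ratio (blue 460 nm over green 530 nm, 405 nm excitation) after 2 h CCF4-AM loading, in HCT-116 cells exposed 16 h at 37 C to compounds pinned at 217-fold dilution. Increases relative to DMSO baseline scored.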

[6] = TOX21_p53_BLA_p5_viability: Viability Assessment in the Tox21 HCT-116 p53 Agonism Beta-lactamase Assay, Phase 5 (AID 2283600)
Method in brief: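 Workflow: seed 4000 cells per well, wait 5 h, add compounds (DMSO, 217-fold dilution), incubate 16 h, load CCF4-AM 2 h, add CellTiter-Glo, read luminescence after 30 min.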

[7] = biological target: Cellular tumor antigen p53 (Homo sapiens) (UniProt P04637); test: TOX21_p53_BLA_p4_ratio: Tox21 HCT-116 p53 Agonism Beta-lactamase Assay, Ratio, Phase 4 (AID 2283601)
Method in brief: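 Signal is the blue/green (460nm/530nm) ratio of cleaved versus uncleaved CCF4-AM substrate, read after 2 h substrate loading. Cells were HCT116 carrying the p53-responsive beta-lactamase reporter, dosed 16 h at 37C, 5% CO2; CellTiter-Glo measured in parallel.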

[8] = Tanguay_ZF_120hpf_MORT_legacy: (Legacy) Oregon State University Tanguay Lab 120 Hour Post-fertilization zebrafish Assay for Mortality (AID 2283633)
Method in brief: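 5D WT zebrafish, chorion removed 4 hpf; 1 embryo/well from 6 hpf; static exposure to 120 hpf, 28C, dark, sealed. Final DMSO 0.64%. Readout: binary mortality, brightfield, 24 + 120 hpf; DMSO as negative control.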

[9] = Tanguay_ZF_120hpf_YSE_legacy: (Legacy) Oregon State University Tanguay Lab 120 Hour Post-fertilization zebrafish Assay for Yolk Sac Edema (AID 2283634);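 on AC50: actives raise the incidence of yolk sac edema above the DMSO baseline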
Method in brief: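 Dechorionate (pronase, 4 hpf) → place one 6 hpf embryo per well → static compound exposure, sealed and foil-covered, 28C, to 120 hpf → record yolk sac edema as present or absent. Final DMSO 0.64%.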

[10] = Tanguay_ZF_120hpf_AXIS_legacy: (Legacy) Oregon State University Tanguay Lab 120 Hour Post-fertilization zebrafish Assay for Body Axis Malformation (AID 2283635)
Method in brief: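 Chorion is removed with pronase at 4 hpf, then single 6 hpf embryos are dosed (final DMSO 0.64%) and held statically at 28C in sealed, foil-covered plates. At 120 hpf body axis malformation is recorded as present or absent.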

[11] = Tanguay_ZF_120hpf_SNOU_legacy: (Legacy) Oregon State University Tanguay Lab 120 Hour Post-fertilization zebrafish Assay for Snout Malformation (AID 2283637)
Method in brief: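 Binary snout-malformation call at 120 hpf in wild-type 5D embryos, chorion removed by pronase, under static exposure from 6 hpf at 28C (0.64% DMSO). Embryos dying by 24 or 120 hpf excluded.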

[12] = Tanguay_ZF_120hpf_JAW_legacy: (Legacy) Oregon State University Tanguay Lab 120 Hour Post-fertilization zebrafish Assay for Jaw Malformation (AID 2283638)
Method in brief: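 Steps: dechorionate 4 hpf embryos (pronase); plate 1/well at 6 hpf; add test chemical, 0.64% DMSO final; seal, cover, hold at 28C statically to 120 hpf; score jaw defect presence/absence microscopically. Dead embryos not scored.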

[13] = Tanguay_ZF_120hpf_PE_legacy: (Legacy) Oregon State University Tanguay Lab 120 Hour Post-fertilization zebrafish Assay for Pericardial Edema (AID 2283640)
Method in brief: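 Embryos from wild-type 5D adults were staged, then dosed in 0.64% DMSO. They were kept sealed in the dark at 28C until 120 hpf. Pericardial edema was then recorded as present or absent.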

[14] = Tanguay_ZF_120hpf_BRAI_legacy: (Legacy) Oregon State University Tanguay Lab 120 Hour Post-fertilization zebrafish Assay for Brain Malformation (AID 2283641)
Method in brief: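 Wild-type 5D larvae, static waterborne exposure to 120 hpf, 28C, 0.64% v/v DMSO. Brightfield scoring of brain defects, binary; dead embryos excluded. Positive ctrl 5uM trimethyltin chloride.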

[15] = Tanguay_ZF_120hpf_SOMI_legacy: (Legacy) Oregon State University Tanguay Lab 120 Hour Post-fertilization zebrafish Assay for Somite Malformation (AID 2283647)
Method in brief: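 Read-out: presence or absence of somite malformation in 120 hpf larvae, gain-of-signal relative to DMSO baseline. Embryos lacked chorion (pronase, 4 hpf) and were exposed statically from 6 hpf at 28C; dead larvae not scored.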

[16] = Tanguay_ZF_120hpf_OTIC_legacy: (Legacy) Oregon State University Tanguay Lab 120 Hour Post-fertilization zebrafish Assay for Otic Vesicle Malformation (AID 2283639)
Method in brief: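 Brightfield scoring at 120 hpf, binary present/absent; DMSO negative control, 5uM trimethyltin chloride positive control. Static exposure at 28C, final DMSO 0.64% (vol/vol). Dead embryos not scored for malformation.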

[17] = Tanguay_ZF_120hpf_EYE_legacy: (Legacy) Oregon State University Tanguay Lab 120 Hour Post-fertilization zebrafish Assay for Eye Malformation (AID 2283636);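 further: binary presence or absence of eye malformation scored by brightfield in 120 hpf larvae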
Method in brief: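 Binary brightfield scoring of eye defects at 120 hpf after static exposure from 6 hpf of single pronase-dechorionated wild-type embryos (28C, 0.64% DMSO). Non-mortality endpoints omitted where embryos died; fit vs DMSO.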

Measured: AC50

Chain of Cellular tumor antigen p53 (Homo sapiens) (P04637 whole entry, looked up): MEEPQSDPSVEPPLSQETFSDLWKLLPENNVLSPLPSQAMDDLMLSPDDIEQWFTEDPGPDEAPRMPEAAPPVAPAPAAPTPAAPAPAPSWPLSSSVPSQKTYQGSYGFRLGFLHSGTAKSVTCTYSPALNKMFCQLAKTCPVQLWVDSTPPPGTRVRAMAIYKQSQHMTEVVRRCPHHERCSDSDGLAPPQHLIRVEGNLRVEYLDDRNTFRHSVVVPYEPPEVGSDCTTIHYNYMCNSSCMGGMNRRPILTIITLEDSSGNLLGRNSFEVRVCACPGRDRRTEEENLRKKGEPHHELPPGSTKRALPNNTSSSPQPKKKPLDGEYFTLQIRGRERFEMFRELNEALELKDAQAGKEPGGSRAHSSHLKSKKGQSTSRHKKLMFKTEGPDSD

OCCOc1ccccc1
not listed: [16] | [17]
inactive: all other assays above

O=[N+]([O-])c1c(Cl)c(Cl)c(Cl)c(Cl)c1Cl
not listed: [8] | [17]
inactive: all other assays above

O=[N+]([O-])/N=C1\NCCN1Cc1ccc(Cl)nc1
inactive: [8] | [9] | [10] | [11] | [12] | [16] | [13] | [14] | [15]

CC(C)N(C(=O)COc1nnc(C(F)(F)F)s1)c1ccc(F)cc1
not listed: [1] | [2] | [7] | [10] | [14] | [16] | [17]
inactive: all other assays above

CCC(C)(C)C(=O)OC1=C(c2ccc(Cl)cc2Cl)C(=O)OC12CCCCC2
active: [3] 2.5 µM | [5] 28.4 µM
not listed: [6] | [14]
inactive: all other assays above

CCCN(CCC)c1c([N+](=O)[O-])cc(C(F)(F)F)cc1[N+](=O)[O-]
inactive: [8] | [9] | [10] | [11] | [12] | [15]

CCC(C)(NC(=O)c1cc(Cl)c(C)c(Cl)c1)C(=O)CCl (configuration not stated)
inactive: [8] | [10] | [12] | [16] | [13] | [14]
active: [1] 71.9 µM | [2] 30.2 µM | [3] 29.6 µM | [4] 60.3 µM | [5] 72.2 µM | [6] 74.7 µM | [7] 66.8 µM | [9] 26.1 µM | [11] 25.4 µM

CCc1ccc(C(=O)NN(C(=O)c2cc(C)cc(C)c2)C(C)(C)C)cc1
not listed: [6] | [9] | [13] | [15] | [17]
inactive: all other assays above

CCOC1Oc2ccc(OS(C)(=O)=O)cc2C1(C)C (configuration not stated)
inactive: [8] | [9] | [10] | [11] | [12] | [16] | [13] | [14] | [15]

CCN(CC)C(=O)SCc1ccc(Cl)cc1
not listed: [2] | [6] | [16] | [17]
inactive: all other assays above

O=C(Nc1ccccc1)Nc1cnns1
active: [2] 64.1 µM | [7] 52.9 µM
not listed: [6] | [17]
inactive: all other assays above

CNC(=O)/C=C(\C)OP(=O)(OC)OC
inactive: [8] | [9] | [10] | [11] | [12] | [16] | [13] | [14] | [15]

CNC(=O)Oc1ccccc1OC(C)C
not listed: [4] | [15] | [17]
inactive: all other assays above

CNC(=O)Oc1cccc(N=CN(C)C)c1
not listed: [1] | [2] | [3] | [6] | [9] | [11] | [17]
inactive: all other assays above
